Screens: PubChem BioAssay, National Center for Advancing Translational Sciences (NCATS)
The list is not random: actives were taken first. Their share in the collection is about 6.2%.
FMDV inh – antivirals against foot and mouth disease virus | FMDV antiviral cell-based qHTS | Potency, µM (series often up to 57.9 µM), without a hit: at the highest dose activity change, negative = inhibition, hits mostly inhibitors | actives 1.2% (n = 410,000) | AID 1159524; calls by dose curve; tested in HEK293T cells; note: read-out not given here; potency is the fitted concentration of half-maximal effect; nearly all actives have a fitted effect of over 45% in size
MARV entry inh – inhibitors of Marburg virus binding or cell entry. Marburg virus pseudotyped entry inhibition, cell reporter. actives 1.8% (n = 300,000). Potency, µM (series often up to 37.8 µM), inactives show at the highest dose activity change, negative = inhibition, most hits filed as inhibitors; calls by dose curve; tested in HEK293 cells; note: potency is the fitted concentration of half-maximal effect
Lassa entry inh – inhibitors of Lassa virus binding or cell entry; actives 1.2% (n = 300,000); Lassa virus pseudotype entry inhibition, cell reporter; Potency, µM (top dose mostly 37.9 µM), for the others: at the highest dose activity change, negative = inhibition, most hits filed as inhibitors; AID 540256; calls by dose curve; tested in HEK293 cells; note: potency is the fitted concentration of half-maximal effect; nearly all actives have a fitted effect of over 50% in size
HCMV inh – blocks human cytomegalovirus replication | HFF cells, HCMV-luciferase reporter, 72 h; stronger effect = lower value | activity change, negative = inhibition, % at 57.5 µM | actives 4.5% (n = 410,000) | AID 1259415; in the data active = activity change below about -60%; inconclusive = no clear call, values can overlap the other calls; inactive = above about -39%
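Screen run at 2 compound doses on HFFs infected with reporter HCMV, MOI 1 PFU/cell. Luciferase activity from cell lysates at 72 h post infection gave inhibition relative to buffer-only and Salinomycin wells.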
The depositor's hits bear a star; ? = inconclusive; . = no result shown; + = active, no number; [ ] = another dose, or the depositor's remark. % is set by controls: 0 for no effect and ±100 for the full control effect.

SMILES | FMDV inh | MARV entry inh | Lassa entry inh | HCMV inh
O=C(CCNC(=O)c1ccccc1)NC1CCCc2ccccc21 (centres undefined) | 3% | ? | -5% | -26
c1ccc(Nc2ccc3ccccc3c2)cc1 | 34% | . | . | ?
C[C@]12CC(O)C3C(CCC4=CC(=O)CC[C@@]43C)C1CCC2c1csc(-c2ccccc2)n1 (some centres undefined) | -20% | . | . | -76*
O=[N+]([O-])c1ccc(-c2ccc(/C=N/n3cnnc3)o2)c(Br)c1 | ? | . | . | -90*
Cc1c(O)ccc2c(CN3CCOCC3)cc(=O)oc12 | -6% | . | . | +
COc1ccc(OCC(=O)Nc2ccc(C)cc2)cc1 | 31% | -3% | -11% | -97*
CN1CN(c2ccccc2)C2(CCN(CCCSc3ccccc3NC(=O)/C=C/c3ccccc3)CC2)C1=O | 0% | ? | ? | -66*
CC(=O)N1CC(=O)N=C1SCC(=O)Nc1nc(C)c(-c2ccccc2)s1 | -27% | -7% | -15% | 59
CCOc1cc(C=C(C(=O)OC)C(=O)OC)ccc1OCc1ccc([N+](=O)[O-])cc1 | ? | 2.8µM* | 3.5µM* | 158
COc1ccc(S(=O)(=O)NCc2ccco2)c2ccccc12 | . | 3% | 15% | -66*
Cc1cc(NC(=O)CCN2C(=O)C3C4CCC(C4)C3C2=O)c(C)cc1Br (centres undefined) | ? | 2% | 1% | -107*
Nc1ncnc(Sc2ncccn2)c1[N+](=O)[O-] | 32µM* | . | . | 41
O=C(COC(=O)CCS(=O)(=O)c1ccccc1)Nc1ccccc1 | -8% | . | . | -5
N#Cc1c(Nc2ccc(Cl)cc2)s[nH]c1=O | 29% | 1%[46.1 µM] | 1% | -66*
COc1ccc(CCC(=O)Nc2ccc(OC)c(S(=O)(=O)N3CCCCC3)c2)cc1OC | ? | . | . | -20
CCOC(=O)N1CCc2c(sc(NC(=O)C3=COCCO3)c2C(N)=O)C1 | -5% | 4% | -1% | 8
O=C(CCl)Nc1cc(-c2ccccc2)nn1-c1ccccc1 | -67% | 5.2µM* | ? | -87*
COc1ccc(/C=N/n2c(SC)nnc2-c2ccccc2)cc1C | -21% | ? | ? | -9
CC1C/C(=N\NC(=O)c2cccnc2)CC(C)(C)C1 (centres undefined) | 3% | 4% | 6% | -34
OC(COC(c1ccccc1)c1ccccc1)CN1CCc2ccccc2C1 (centres undefined) | -13% | ? | -38%[46.1 µM] | 38
COc1ccc(CCNC(=O)NC2CCCCC2)cc1 | 32% | -7% | ? | 31
Cc1cccc(NC(=S)N(CCc2ccncc2)C(C)C)c1C | 16% | ? | -3%[46.1 µM] | 9
COc1cc(/C=C2/SC(=S)N(c3ccccc3)C2=O)ccc1Oc1nc(N2CCOCC2)nc(N2CCOCC2)n1 | -12% | 13% | -1% | -33
CC1CCCC(NC(=O)NC(=O)CCl)C1C (centres undefined) | 20µM* | -8% | 0% | -29
COCCNC(=O)C(c1ccc(C)o1)N(C(=O)c1snc(C(N)=O)c1N)c1ccc(C)cc1 (centres undefined) | . | ? | -23% | ?
SMILES | FMDV inh | MARV entry inh | Lassa entry inh | HCMV inh
CC(=O)Nc1cccc(C#Cc2cncnc2Nc2ccc(OCc3cccc(F)c3)c(Cl)c2)c1 | . | . | 16µM* | .
C/C(CC(=O)Nc1ccc(F)cc1)=N\NC(=O)c1ccccn1 | 35% | 3% | ? | ?
COCCNC(=O)CSc1nc2sc(C)c(C)c2c(=O)n1-c1ccccc1 | 0% | 10% | 2% | -16
CCOC(=O)[C@@H]1[C@H]2COc3cc(OC)ccc3[C@@H]2N2C(=O)N(c3ccc(Br)cc3)C(=O)[C@@]12C | -17% | . | . | -16
COc1ccc2c(c1)c1c(c(=O)n(-c3cccc(C)c3)c(=O)n1Cc1cccc(Cl)c1)n2C | -4% | . | 1%[46.1 µM] | -67*
CCCCc1c(C)[nH]c(C(=O)OCC)c1C | 1% | -16%[46.1 µM] | -9% | 39
CCCC(O)c1nnc(Nc2cccc(Cl)c2)s1 (centres undefined) | . | . | . | -1
COc1cccc(CN2CCN(C(c3ccccc3)c3ccccc3)CC2)c1O | -11% | ? | ? | 51
CCN(CC)CCCNC(=O)c1cn(CC)c2ccc(S(=O)(=O)N3CCC(C)CC3)cc2c1=O | -13% | 0%[46.1 µM] | -3%[46.1 µM] | -21
CCC1CCCCN1C(=O)c1cc(COc2ccc3ncccc3c2)on1 (centres undefined) | ? | ? | ? | -91*
Cc1ccc2nc(SCC(=O)Nc3cc(C(F)(F)F)ccc3N3CCOCC3)[nH]c2c1 | ? | ? | ? | -89*
CCN(CC(=O)Nc1c(F)cccc1F)C(=O)c1ccc(OC)c(S(=O)(=O)NC2CCCC2)c1 | 35% | . | . | -72*
CCOC(=O)[C@]12CCC=C1N(Cc1cccc3ccccc13)C(=O)[C@H](CC(=O)NCc1ccc(OC)c(OC)c1)C2 | 35µM* | . | . | -65*
COc1ccc(/C=N/n2c(N)c(S(=O)(=O)c3cccs3)c3nc4ccccc4nc32)cc1OC | -24% | ? | -10% | -88*
COc1cccc(Nc2c3c(nc4c(-c5ccccc5)c(C)nn24)CCC3)c1 | ? | ? | ? | -63*
c1ccc(-c2sc3ccccc3c2-c2ccc(OCCN3CCCCC3)cc2)cc1 | -13% | . | . | -64*
Cc1cc(C)c(O)c(CN(C)Cc2cc(Cl)cc(Cl)c2O)c1 | -24% | 3.2µM* | ? | 12
O=C(c1ccc(-c2cccc([N+](=O)[O-])c2)o1)N1CCN(c2ccc([N+](=O)[O-])cc2)CC1 | ? | ? | -30% | -61*
COc1ccccc1CCn1cnc(-c2ccc(Cl)cc2)c1CC(C)C | . | . | . | -25
COCCNC(=O)c1cccc(Nc2nc(-c3ccccc3)c3cc(Cl)ccc3n2)c1 | ? | 5% | -1% | -33
CCCCCCOc1ccc(/C(N)=N/O)cc1 | 37% | -5% | 10% | 60
Cc1nc(N)sc1C(=O)N/N=C/c1ccccc1[N+](=O)[O-] | . | . | . | 83
CCNCc1nc2cc(Cl)ccc2c(=O)[nH]1 | -8% | -7% | 0% | -69*
CCNC(=O)C1(C)CCCN(C(=O)c2ccc(OC)c(F)c2)C1 (centres undefined) | -2% | . | . | 2
NS(=O)(=O)c1ccc(NCc2cc(Cl)ccc2OCc2ccccc2F)cc1 | ? | -4% | -25% | -61*
SMILES | FMDV inh | MARV entry inh | Lassa entry inh | HCMV inh
CCCOc1cccc(C(=O)Nc2cc(-c3ccccc3)no2)c1 | 28% | ? | 22%[46.1 µM] | -4
COc1cccc(C2Oc3ccccc3C3CC(c4cccs4)=NN32)c1 (centres undefined) | 20% | 16%[46.1 µM] | 27% | 121
O=S(=O)(Nc1ccc(N2CCCCC2)cc1)c1ccc(F)cc1F | -26% | -6% | 1% | -60*
c1ccc2c(N3CCCCC3)ncnc2c1 | -3% | 0% | -6% | -91*
Cc1cccn2c(/C=N/OCc3ccc(F)cc3)c(-c3ccc(Cl)cc3)nc12 | ? | 8% | 5% | 4
CCOC(=O)c1c(C)[nH]c(C)c1S(=O)(=O)N1CCCC(C(=O)N2CCN(c3cccc(Cl)c3)CC2)C1 (centres undefined) | -29% | . | ? | -73*
O=C(Nc1cc(S(=O)(=O)N2CCOCC2)ccc1N1CCCCC1)c1cc(-c2ccccn2)nc2ccccc12 | ? | -16%[46.1 µM] | -7% | -13
